Rce1 inh: yeast Ras-converting enzyme inhibition; 290,000 compounds, 0.27% hits; Q03530; calls only; yeast membranes, quenched prenylated peptide cleavage fluorescence;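 active means fall in fluorescence gain of 50% or more versus controls, with final raw signal at or below 3038400; inconclusive means same 50% fall but final raw signal above 3038400; inactive means fall in fluorescence gain under 50%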;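 further: plate controls were neutral control wells for no effect and wells lacking membranes for full effect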
Target sequence (Q03530 whole entry, looked up): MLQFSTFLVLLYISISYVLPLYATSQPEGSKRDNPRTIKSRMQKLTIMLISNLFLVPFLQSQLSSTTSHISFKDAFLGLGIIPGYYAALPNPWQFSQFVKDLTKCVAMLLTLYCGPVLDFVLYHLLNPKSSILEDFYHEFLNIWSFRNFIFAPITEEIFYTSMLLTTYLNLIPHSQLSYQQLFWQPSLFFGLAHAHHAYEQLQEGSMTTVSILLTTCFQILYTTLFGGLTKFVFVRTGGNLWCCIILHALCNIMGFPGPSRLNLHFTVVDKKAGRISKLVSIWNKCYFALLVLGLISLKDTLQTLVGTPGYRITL
GRK2 inh: inhibitors of human GRK2 displacing RNA aptamer | P25098 | bead flow cytometry, FAM-aptamer displacement from GRK2 | inhibition of aptamer binding, % at 10 µM | 330,000 compounds, 0.59% hits;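 active means inhibition of aptamer binding above 40%, roughly 3 SD of noise, on plates passing a quality check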;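 further: median bead fluorescence of bound FAM aptamer so fluorescent compounds give negative values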
ALR H2O2 inh: blocks human ALR sulfhydryl oxidase activity; P55789; purified ALR, DTT oxidation, H2O2 HRP-luminol luminescence; inhibition, % (no concentration beside the values); 290,000 compounds, 3.8% hits;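 active means mean replicate inhibition above about 79%, with every replicate also reaching it, limit read from the data; inconclusive means only one of the two criteria met; inactive means mean below limit and not every replicate reaching it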
Rtt109 Vps75: inhibitors of Candida albicans Rtt109/Vps75 histone acetyltransferase. Q5AAJ8. purified Rtt109/Vps75, ThioGlo CoA-SH fluorescence, 4 h. inhibition, % at 34.9 µM. 330,000 compounds, 0.16% hits. AID 540336;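 active means inhibition of at least 50% in every replicate; inconclusive means best replicate reaches 50% inhibition but some replicates fall short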
Target sequence (Q5AAJ8 whole entry, looked up): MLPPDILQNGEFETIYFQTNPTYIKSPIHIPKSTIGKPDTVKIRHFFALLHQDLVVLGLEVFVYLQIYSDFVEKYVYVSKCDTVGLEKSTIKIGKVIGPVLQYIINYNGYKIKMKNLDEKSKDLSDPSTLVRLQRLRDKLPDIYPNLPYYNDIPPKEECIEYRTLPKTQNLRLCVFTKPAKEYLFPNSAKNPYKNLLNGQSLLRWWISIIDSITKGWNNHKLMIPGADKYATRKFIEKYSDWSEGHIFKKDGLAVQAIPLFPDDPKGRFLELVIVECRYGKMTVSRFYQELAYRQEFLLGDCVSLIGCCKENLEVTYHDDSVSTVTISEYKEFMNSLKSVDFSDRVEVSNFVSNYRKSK
HDAC3 inhib: human HDAC3 inhibition. O15379. recombinant HDAC3, fluorogenic peptide/trypsin coupled, fluorescence. 320,000 compounds, 0.15% hits. inhibition, % at 8.3 µM. AID 2718; in the data active means inhibition above about 26%, passing the limit was not always enough; inconclusive means no clear call, values can overlap the other calls
Efflux pump inh: blocks antifungal efflux pumps in multiplex yeast assay | AID 485275 | 330,000 compounds, 0.44% hits | inhibition, % at 10 µM | S. cerevisiae Candida pump triplex, Nile Red efflux;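 active means plate passing quality check with inhibition over a set limit, or well fluorescence over plate mean plus 4 SD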;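 further: Nile Red retained in pooled yeast measured as flow cytometry median fluorescence; 0% = buffer negative control and 100% = Enniatin B positive control; higher means more Nile Red kept so more efflux inhibition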
* marks the source's active call; other numbers are inactive results; i = inactive; ? = inconclusive; nt = no result given; + = active, no number. Most compounds without a hit are left out; they make up all but 4.5% or so of the library.

SMILES | Rce1 inh | GRK2 inh | ALR H2O2 inh | Rtt109 Vps75 | HDAC3 inhib | Efflux pump inh
COc1ccc(-c2coc3c(CN4CCCCC4)c(O)c(CN4CCCCC4)c(O)c3c2=O)cc1 | i | 100* | 6 | nt | 4 | 0
CCn1c(=O)c([N+](=O)[O-])c(N2CCN(Cc3ccc4c(c3)OCO4)CC2)c2ccccc21 | nt | 1 | -6 | 15 | -3 | 0
Cc1cccc(OCC(=O)NCCCNC(=O)c2cnccn2)c1 | i | 1 | -6 | 9 | -5 | 0
COc1ccccc1CN1C[C@@H]2C[C@@H](c3cccc(C)c3)N3CCC[C@@]23C1=O | i | 0 | -2 | -4 | 13 | 0
COc1ccc(CC(=O)O/N=C(\N)Cc2ccc(OC)cc2)cc1 | i | 0 | nt | 0 | 8 | 0
Cc1ccc(C(=O)CC(SCC(=O)O)c2ccc([N+](=O)[O-])cc2)cc1 (stereo not drawn) | i | 4 | 99* | -50 | 9 | 0
Cc1oc(-c2ccccc2)cc1C(=O)Nc1cccc(C(=O)O)c1 | i | 1 | 84* | -1 | -3 | 0
C/C(Cl)=C/Cn1c(NCCN(C)C)nc2c1c(=O)n(C)c(=O)n2C | i | 1 | 3 | -2 | 2 | 0
CCC(=Cc1ccccc1O)c1ccncc1 | nt | nt | nt | -3 | nt | nt
CN(C(=O)c1cccc(NC(=O)Cc2ccc(NC(=O)C3CCCN(S(=O)(=O)c4cccc([N+](=O)[O-])c4)C3)cc2)c1)C1CCCCC1 (stereo not drawn) | nt | nt | nt | -4 | nt | nt
CS(=O)(=O)NCc1nnc(SCc2ccc(C(F)(F)F)cc2)o1 | i | 1 | -2 | -4 | 3 | 0
CCn1c(C)nc2cc(C(=O)NNC(=S)Nc3ccccc3OC)ccc21 | i | 0 | 56 | nt | 6 | 0
CC(=O)Nc1ccc(SCCN2CC[C@@H](C)CCC2=O)cc1 | nt | 0 | 99* | -7 | -3 | 0
O=C(NCc1ccco1)/C(=C/c1ccc(Br)cc1)NC(=O)c1ccco1 | i | 0 | 14 | 15 | -11 | -1
CCOc1cc(/C=N/Nc2nn3cnnc3c3ccccc23)ccc1O | i | 3 | 82* | 3 | nt | 0
C/C(=N\NC(=S)Nc1c(C)cccc1C)c1cc2ccccc2o1 | i | 1 | 0 | 3 | nt | 1
COc1ccc(S(=O)(=O)N2CCN=C2SCc2cccnc2)cc1 | nt | 0 | 99* | nt | -3 | 0
COc1ccc(Nc2cccccc2=O)cc1 | i | 2 | 97* | -1 | 8 | 0
O=C(Nc1c(Cl)cccc1Cl)C1CCN(C(=O)c2cccs2)CC1 | nt | 2 | -6 | 2 | -2 | 0
CCOC(=O)CSc1n[nH]c(NC(=O)c2ccc(F)cc2)n1 | nt | 0 | 2 | 4 | 50* | 0
Cc1ccc(-c2nc(CN3CCN(C(=O)C4CCCO4)CC3)cs2)cc1 (stereo not drawn) | i | 3 | 99* | -24 | 2 | 0
COc1cc(/C=C/C(=O)c2cccc([N+](=O)[O-])c2)cc(OC)c1OC | i | 11 | 96* | 3 | 1 | 0
Cc1ccc(-n2c(-c3ccco3)n[nH]c2=S)cc1 | i | 0 | 88* | -2 | 2 | 0
Cc1cccc(CS(=O)(=O)c2ncc(Cl)c(C(=O)NCc3ccccc3)n2)c1 | i | 3 | -1 | 6 | 1 | 0
O=C(CN1CCCCC1)NNc1nc(-c2ccccc2)c2cc(Br)ccc2n1 | i | 0 | 90* | -1 | -6 | 0
SMILES | Rce1 inh | GRK2 inh | ALR H2O2 inh | Rtt109 Vps75 | HDAC3 inhib | Efflux pump inh
CN1/C(=C\C=Nc2ccc3ccccc3c2)C(C)(C)c2ccccc21 | nt | 1 | nt | 11 | 11 | 0
CN(C(=O)c1cncc(Br)c1)C1C2CC3CC(C2)CC1C3 (stereo not drawn) | i | 0 | -3 | 59* | 1 | 0
CC(C)(CO)C(O)C(=O)NCCCO (stereo not drawn) | i | 0 | -18 | -1 | 4 | 0
Cc1cccc(N=c2oc3cc(O)ccc3cc2C(N)=O)c1 | i | 2 | 94* | 9 | -48 | 0
CCCCOc1ccc(C2C(C(=O)c3ccc(C)o3)=C(O)C(=O)N2Cc2ccco2)cc1 (stereo not drawn) | i | 8 | 9 | 56* | 6 | -1
CC(=O)OCCCNc1cc(SCc2ccco2)c2nonc2c1[N+](=O)[O-] | i | 4 | 90* | 38 | 2 | 0
Cc1ccc(Sc2nc(-c3ccccc3)nnc2C(F)(F)F)cc1 | i | 2 | 98* | -1 | -2 | 0
Cc1cccc(C(=O)N2CCNC(=O)C2CC(=O)Nc2cccc(Cl)c2)c1 (stereo not drawn) | i | 0 | -5 | 6 | -10 | 0
O=C(CN1C(=O)C(=O)N(C2CCCC2)C1=O)Nc1ccc([N+](=O)[O-])cc1 | nt | nt | nt | -2 | nt | nt
CN1CCN(CCCN2c3ccccc3Sc3ccc(S(=O)(=O)N(C)C)cc32)CC1 | nt | 0 | 96* | -4 | 1 | 0
COc1ccc(S(=O)(=O)NCC(c2ccc3c(c2)OCO3)N2CCOCC2)cc1 (stereo not drawn) | i | 0 | 3 | 3 | 3 | 0
O=C(CSc1nnc(SCc2cccc3ccccc23)s1)Nc1ccc(C(=O)O)cc1 | i | 2 | 98* | 15 | 7 | 0
COCCNC(=O)C(=O)NCC(c1ccc2c(c1)OCO2)N1CCN(c2ccc(F)cc2)CC1 (stereo not drawn) | i | 0 | 31 | -4 | 3 | 0
COc1ccc(OC)c(C2Nc3ccccc3NC3=C2C(=O)CC(C)(C)C3)c1 (stereo not drawn) | i | 0 | 99* | 5 | 7 | 0
CC(=O)/C(N)=N/Nc1cccc(Cl)c1 | i | 0 | 99* | 5 | 9 | 0
O=C(C#Cc1ccccc1)Nc1cccc(F)c1 | i | 0 | 97* | -6 | 2 | 0
Cc1ccc(NC2CCCN(C(=O)c3cccs3)C2)cc1C (stereo not drawn) | i | 3 | 99* | 7 | nt | 0
Cc1nc(N2CCN(Cc3ccc4c(c3)OCO4)CC2)c2cc(-c3ccccc3)sc2n1 | i | 1 | nt | -1 | -10 | 0
COc1ccc(OC)c(CCNC(=O)CS(=O)(=O)Cc2nc(-c3ccc(C)cc3)oc2C)c1 | i | 1 | -8 | 7 | -11 | 0
CCN1CCN(C(=O)CS(=O)Cc2nc(-c3cccc(C)c3)oc2C)CC1 (stereo not drawn) | i | 2 | 99* | -5 | 6 | 0
C/C(=N/Nc1ncc(Br)cn1)c1ccc(Br)cc1 | i | 0 | 1 | -3 | -2 | 0
Cc1ccc(-c2nc(CSCC(=O)NCc3cccnc3)c(C)o2)cc1 | i | 0 | 99* | -16 | 2 | 0
COc1cc(C(=O)NC2CCN(CC(=O)Nc3cccc(C)c3C)CC2)cc(OC)c1OC | nt | 1 | -2 | 2 | -4 | 0
Cc1ccc(N2C(=O)CS/C2=N\C(=S)Nc2ccccc2)cc1 | i | 4 | 90* | nt | -2 | 0
C=CCOC(=O)C1=C(C)NC(=O)NC1c1cc2c(cc1Br)OCO2 (stereo not drawn) | i | 2 | -7 | -3 | 7 | 0
CC[n+]1c(/C=C/Nc2ccccc2)sc2ccccc21 | i | 30 | 23 | 12 | ? | 0
O=C(CNC(=O)c1ccc(F)cc1)c1ccc(Cl)cc1 | i | 0 | -4 | 52* | 1 | 0
